Test results published in PubChem BioAssay (NCI).
Values joined by “and” are separate entries in the source; they are usually repeats but may differ in a detail not shown here. Equal entries are not always repeated. About 83,000 compounds went through this panel and 20% of them were active in at least one assay; those are over-represented in the sample as a whole.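 Note: values are percent growth. 100 is the growth of untreated cells, values between 100 and 0 indicate rising inhibition; between -100 and 0 indicates cell death.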 Active and inactive are the calls of the source. How the source made its calls: active means growth percent below 10; inactive means the rest.

Assays:
UACC-62 melanoma = experiment: NCI-60 one-dose screen, 48 h (100 = growth as untreated, 0 = no growth, -100 = all killed); conditions: 10 µM unless noted
TK-10 renal = experiment: as above; conditions: 10 µM unless noted

| SMILES | growth (UACC-62 melanoma) | growth (TK-10 renal) |
| --- | --- | --- |
| N#CC12COC3(CCCCC3C1(C#N)C#N)OC2=N (stereo unspecified) | -38.9% [100 µM] (active) | 41.4% [100 µM] (inactive) |
| CCC/C(Cl)=N\OC(=O)Nc1ccc(F)cc1 | -93.4% [100 µM] (active) and -100% [100 µM] (active) | -100% [100 µM] (active) |
| N#CC1C(=O)N(c2ccccc2)NC12OC(=O)c1ccncc12 (stereo unspecified) | 69.2% [20 µM] (inactive) and 17.2% [20 µM] (inactive) | 88.7% [20 µM] (inactive) and 4.38% [20 µM] (active) |
| O=c1c(-c2ccc3c(c2)OCO3)coc2c3c(ccc12)OCO3 | 49.2% [100 µM] (inactive) and -100% [100 µM] (active) | -27.5% [100 µM] (active) and -100% [100 µM] (active) |
| Nc1nc(Nc2cc(F)c(Cl)c(F)c2)cc(=O)[nH]1 | 85.2% [100 µM] (inactive) and -90.5% [100 µM] (active) | 111% [100 µM] (inactive) and 27.1% [100 µM] (inactive) |
| Cc1cc(-c2nc3ccccc3s2)ccc1N | 46.1% [100 µM] (inactive) and 40.6% [100 µM] (inactive) | 35.5% [100 µM] (inactive) and 15.8% [100 µM] (inactive) |
| CC(C)C1OC23CCCCC2C(C#N)(C#N)C1(C#N)C(=N)O3 (stereo unspecified) | -2.68% [100 µM] (active) | 39.7% [100 µM] (inactive) |
| CCCCOC(=O)C1CC[C@H]2[C@@H]3CCc4cc(OC(=O)c5cccc6c(=O)c7ccccc7[nH]c56)ccc4[C@H]3CC[C@]12C (stereo partly specified) | -100% [50 µM] (active) | -100% [50 µM] (active) |
| CC(=O)c1cc2c(s1)C(=O)c1sccc1C2=O | -45.9% [100 µM] (active) and -100% [100 µM] (active) | -14.4% [100 µM] (active) and -100% [100 µM] (active) |
| CCCn1c2c(c3ccccc3c1=O)C(=O)c1ccccc1-2 | 63.1% [100 µM] (inactive) and 8.48% [100 µM] (active) | 88% [100 µM] (inactive) and 22.3% [100 µM] (inactive) |
| COc1cc2c(cc1-c1coc3cc(OCC=C(C)C)ccc3c1=O)OCO2 | 0.442% [100 µM] (active) and 1.53% [100 µM] (active) | 5.74% [100 µM] (active) and 19.4% [100 µM] (inactive) |
| Cc1cc(N2CCCC2)c([N+](=O)[O-])cc1[N+](=O)[O-] | 64.5% [100 µM] (inactive) and 32.1% [100 µM] (inactive) | 89.8% [100 µM] (inactive) and 75.9% [100 µM] (inactive) |
| COc1cc(CC2c3cc(OC)c(OC)cc3CCN2C)c(Oc2cc3c(cc2OC)-c2c(O)c(OC)cc4c2C(C3)N(C)CC4)cc1OC (stereo unspecified) | -60.3% [100 µM] (active) and -87.2% [100 µM] (active) | -10.6% [100 µM] (active) and -93% [100 µM] (active) |
| NC1=NN(c2ccccc2)C2(c3ccncc3C(=O)O)C1C(N)=NN2c1ccccc1 (stereo unspecified) | 67.3% [100 µM] (inactive) and 18.3% [100 µM] (inactive) | 106% [100 µM] (inactive) and 9.31% [100 µM] (active) |
| CCOC(=O)CCC(NC(=O)c1ccc(OCc2nc3cc(C(F)(F)F)ccc3nc2-c2ccccc2)cc1)C(=O)OCC (stereo unspecified) | 49.5% [100 µM] (inactive) and 4.13% [100 µM] (active) | 84.3% [100 µM] (inactive) and 14.7% [100 µM] (inactive) |
| C[C@]12CC[C@@H]3c4cc(Br)c(O)c(Br)c4CC[C@H]3[C@@H]1CC(Br)C2=O (stereo partly specified) | -79.5% [100 µM] (active) and -97.9% [100 µM] (active) | -93.2% [100 µM] (active) and -97.6% [100 µM] (active) |
| Nc1cc2c3c(cccc3c1)C(=O)N(c1ccc(OCCN3CCCCC3)cc1)C2=O | -67.3% [100 µM] (active) and -100% [100 µM] (active) | -13.5% [100 µM] (active) and -100% [100 µM] (active) |
| CC#CC#C/C=C1/C=CC2(CCCCO2)O1 (stereo unspecified) | 63.2% [100 µM] (inactive) and 4.56% [100 µM] (active) | 112% [100 µM] (inactive) and -41.5% [100 µM] (active) |
| CC(=O)OCC1=C(C)C[C@H]([C@@H](COC(C)=O)C2CCC3C4C[C@H]5O[C@]56CC=CC(=O)[C@]6(C)C4CC[C@@]32C)OC1=O (stereo partly specified) | -91% [50 µM] (active) and -99.6% [50 µM] (active) | -97.1% [50 µM] (active) and -100% [50 µM] (active) |
| COC(=O)C(=O)C(C(=O)C(=O)Nc1ccccc1C(=O)OC)c1nc2ccc(C(=O)c3ccccc3)cc2[nH]c1=O (stereo unspecified) | 54.3% [100 µM] (inactive) and 12.8% [100 µM] (inactive) | 82.4% [100 µM] (inactive) and 16.6% [100 µM] (inactive) |
| CCC1CC(C)C(O)/C=C/C=C/CC(C)OC(=O)CC(O)C(OC)C1OC1OC(C)CC(O)(C(C)=O)C1O (stereo unspecified) | 67.6% [100 µM] (inactive) and 33.4% [100 µM] (inactive) | 62.1% [100 µM] (inactive) and 38.8% [100 µM] (inactive) |
| C=C1C(=O)OC2C1CC(O)/C(C)=C\CCC1(C)OC21 (stereo unspecified) | 68.9% [100 µM] (inactive) and -86% [100 µM] (active) | 76.7% [100 µM] (inactive) and -65% [100 µM] (active) |
| CCOC(=O)CCCOc1cc(-c2ccccc2F)nc2cc3c(cc12)OCO3 | 31.5% [100 µM] (inactive) and -31.4% [100 µM] (active) | 58.8% [100 µM] (inactive) and 0% [100 µM] (active) |
| Oc1ccc(/C=C/c2cc(O)cc3c2C(c2cc(O)cc(O)c2)C(c2ccc(O)c(O)c2)O3)cc1 (stereo unspecified) | -57.3% [100 µM] (active) and -23.7% [100 µM] (active) | -15.5% [100 µM] (active) and -12.5% [100 µM] (active) |
| CC(=O)O[C@@H]1C[C@@]2(C)[C@@H]3CC=C4[C@@H](C[C@H](O)C(=O)C4(C)C)[C@]3(C)C(=O)C[C@]2(C)[C@H]1[C@@](C)(O)C(=O)/C=C/C(C)(C)OC(C)=O | -64.4% [100 µM] (active) and -99.7% [100 µM] (active) | -62% [100 µM] (active) and -91% [100 µM] (active) |
| O=C1C=C(Nc2ccc(S(=O)(=O)Nc3nccs3)cc2)c2ccccc2C1=O | -46.1% [100 µM] (active) and -88.9% [100 µM] (active) | 171% [100 µM] (inactive) and -86% [100 µM] (active) |
| N#Cc1sc2nc(/C=C3/C=CC=CC3=O)c(O)n2c1N | 18.5% [100 µM] (inactive) and 7.16% [100 µM] (active) | 78.8% [100 µM] (inactive) and 47.7% [100 µM] (inactive) |
| N#Cc1cnn2c1n[n+]([O-])c1ccc(Cl)cc12 | -91.7% [100 µM] (active) and -100% [100 µM] (active) | 98.1% [100 µM] (inactive) and -100% [100 µM] (active) |
